Laboratory results from PubChem BioAssay (NCATS).
A number with no mark means an inactive call. Records with an inconclusive call do not appear. A call without a number means that no potency is given here. The source made the active and inactive calls. The call rests on the fitted dose curve; in most records, active means well fitted curve in the direction sought with a large enough effect; inconclusive means small, poorly fitted or top-dose-only effect, or another doubt; inactive means no such curve, though single readings can be large; an effect the other way counts as inactive or inconclusive.

Columns and labels:
[1] = target: Cytochrome P450 2D6 (Homo sapiens) (UniProt P10635); assay: qHTS for inhibitors of CYP2D6 against the NCATS DSHEA and TCM libraries (AID 1919972); further: potency means the concentration at half of the fitted maximal effect
In short: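 qHTS, concentration–response format with most substances from 19.5 nM. CYP2D6 + pro-luciferin substrate, 15 min with compound, then 1x NADPH regen, 30–45 min RT dark. Glo detection 30 min, luminescence. Quinidine control.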

[2] = target: Cytochrome P450 2C19 (Homo sapiens) (UniProt P33261); assay: qHTS for inhibitors of CYP2C19 against the NCATS DSHEA and TCM libraries (AID 1919974);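 further: luminescence from luciferin released by CYP2C19 oxidation of a pro-luciferin substrate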; further: potency means the concentration at half of the fitted maximal effect
In short: (§1)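 Isoform-specific enzyme and substrate levels; enzyme-free wells as background. Reaction: 1x NADPH regenerating system, 30-45 min, room temperature, shielded from light; luminescent detection reagent added, 30 min.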

[3] = KB-3-1 P-gp reporter qHTS against the NCATS DSHEA and TCM libraries (AID 1919975); further: potency means the concentration at half of the fitted maximal effect
In short: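 KB-3-1 parental line, 1536-well qHTS: cells seeded, ~4 h attachment, pintool compound addition, ~72 h at 37C, then CellTiter-Glo, 30 min RT, luminescence. Concentration-response format.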

[4] = target: Cytochrome P450 1A2 (Homo sapiens) (UniProt P05177); assay: qHTS for inhibitors of CYPIA2 against the NCATS DSHEA and TCM libraries (AID 1919976);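 further: light from luciferin formed by CYP1A2 from a pro-luciferin substrate; series mostly up to about 37 µM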
In short: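 Furafylline served as the plate control. Compounds met CYP1A2 and pro-luciferin substrate 15 min before NADPH regeneration solution (1x) was added; after 30-45 min at RT, P450-Glo reagent was added for 30 min and luminescence was measured.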

[5] = qHTS Counterscreen for compound interference against the NCATS DSHEA and TCM libraries (AID 1919978); details: firefly luciferase detection reagent interference, luminescence;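 further: compounds preincubated with 1 µM D-luciferin or buffer before detection reagent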
In short: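 Compounds, titrated from 19.5 nM to 39.8 uM final, were pinned onto 1 uM D-luciferin or plain 100 mM potassium phosphate. After 15 min at room temperature, luciferin detection reagent was added for 30 min before the luminescence read.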

[6] = Dual reporter qHTS for agonist of Pregnane X Receptor (hPXR) against the NCATS DSHEA and TCM libraries: Fluorescence readout (AID 1920058)
In short: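 In this qHTS counter-read, reporter-bearing HepG2 cells in charcoal-stripped serum received substances for approximately 24 h before viability was assessed fluorometrically with CellTiter-Fluor.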

[7] = target: Nuclear receptor subfamily 1 group I member 2 (Homo sapiens) (UniProt O75469); assay: Dual reporter qHTS for agonist of Pregnane X Receptor (hPXR) against the NCATS DSHEA and TCM libraries: Luminescence readout (AID 1920059)
In short: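 hPXR-Luc HepG2 cells, 2000/well in 5% charcoal-stripped FBS medium, attached 5 h, then exposed 24 h at 37C to compounds. Viability by CellTiter-Fluor, then luciferase luminescence with ONE-Glo.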

[8] = target: Nuclear receptor subfamily 1 group I member 2 (Homo sapiens) (UniProt O75469); assay: Dual reporter qHTS for antagonist of Pregnane X Receptor (hPXR) against the NCATS DSHEA and TCM libraries: Luminescence Readout (AID 1920060);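 further: HepG2 cells carrying hPXR luciferase reporter stimulated with rifampicin at 2 µM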
In short: (§2)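 HepG2 hPXR-Luc, 2000 cells/well, charcoal-stripped FBS medium; 5 h attach; RIF 2 uM final; 24 h 37C/5% CO2; CellTiter-Fluor 1 h, fluor 405/540; ONE-Glo 30 min RT, lum.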

[9] = Dual reporter qHTS for antagonist of Pregnane X Receptor (hPXR) against the NCATS DSHEA and TCM libraries: Fluorescence Readout (AID 1920061)
In short: as §2

[10] = target: Cytochrome P450 2C9 (Homo sapiens) (UniProt P11712); assay: qHTS for inhibitors of CYP2C9 against the NCATS DSHEA and TCM libraries (AID 1919973);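 further: luminogenic pro-luciferin CYP2C9 substrate turned into luciferin with NADPH regeneration; series mostly up to about 34 µM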
In short: as §1

Chain of Nuclear receptor subfamily 1 group I member 2 (Homo sapiens) (O75469 whole entry, looked up): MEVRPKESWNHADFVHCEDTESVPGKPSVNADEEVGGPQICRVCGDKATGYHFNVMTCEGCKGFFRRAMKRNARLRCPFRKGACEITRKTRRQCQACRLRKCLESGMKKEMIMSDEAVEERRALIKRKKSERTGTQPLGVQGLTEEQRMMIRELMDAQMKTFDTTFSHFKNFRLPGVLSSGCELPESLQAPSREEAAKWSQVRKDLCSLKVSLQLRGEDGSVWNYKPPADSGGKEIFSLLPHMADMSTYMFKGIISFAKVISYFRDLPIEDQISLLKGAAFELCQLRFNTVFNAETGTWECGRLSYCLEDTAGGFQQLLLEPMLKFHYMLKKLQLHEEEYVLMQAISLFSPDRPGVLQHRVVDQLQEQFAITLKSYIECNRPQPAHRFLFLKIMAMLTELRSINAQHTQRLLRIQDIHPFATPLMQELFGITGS
Chain of Cytochrome P450 2C19 (Homo sapiens) (P33261 whole entry, looked up, canonical isoform): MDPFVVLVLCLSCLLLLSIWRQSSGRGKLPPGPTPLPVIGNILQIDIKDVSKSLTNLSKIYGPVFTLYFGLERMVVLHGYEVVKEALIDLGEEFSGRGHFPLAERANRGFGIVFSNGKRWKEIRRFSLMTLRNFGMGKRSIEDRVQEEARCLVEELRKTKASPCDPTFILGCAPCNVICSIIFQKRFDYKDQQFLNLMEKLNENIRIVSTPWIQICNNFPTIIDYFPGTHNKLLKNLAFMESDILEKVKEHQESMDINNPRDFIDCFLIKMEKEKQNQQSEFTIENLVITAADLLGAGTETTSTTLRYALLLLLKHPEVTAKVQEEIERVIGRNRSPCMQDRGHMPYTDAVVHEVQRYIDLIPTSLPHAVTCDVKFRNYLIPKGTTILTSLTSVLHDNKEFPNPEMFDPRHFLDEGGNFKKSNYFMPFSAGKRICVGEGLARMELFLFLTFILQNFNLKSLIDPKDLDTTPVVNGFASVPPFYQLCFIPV
Chain of Cytochrome P450 2D6 (Homo sapiens) (P10635 whole entry, looked up): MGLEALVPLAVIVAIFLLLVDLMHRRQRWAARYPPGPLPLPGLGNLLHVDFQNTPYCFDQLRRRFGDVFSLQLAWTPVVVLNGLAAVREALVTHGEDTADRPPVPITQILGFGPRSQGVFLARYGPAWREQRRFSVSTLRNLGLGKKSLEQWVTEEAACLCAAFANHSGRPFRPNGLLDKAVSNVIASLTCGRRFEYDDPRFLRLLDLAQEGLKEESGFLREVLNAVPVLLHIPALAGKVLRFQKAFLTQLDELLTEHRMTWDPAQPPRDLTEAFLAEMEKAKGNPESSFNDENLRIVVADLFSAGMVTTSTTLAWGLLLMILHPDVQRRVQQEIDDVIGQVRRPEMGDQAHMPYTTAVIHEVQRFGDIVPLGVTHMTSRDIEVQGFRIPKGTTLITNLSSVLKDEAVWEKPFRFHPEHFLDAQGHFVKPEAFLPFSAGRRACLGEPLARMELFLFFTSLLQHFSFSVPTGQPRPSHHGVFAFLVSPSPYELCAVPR
Chain of Cytochrome P450 2C9 (Homo sapiens) (P11712 whole entry, looked up): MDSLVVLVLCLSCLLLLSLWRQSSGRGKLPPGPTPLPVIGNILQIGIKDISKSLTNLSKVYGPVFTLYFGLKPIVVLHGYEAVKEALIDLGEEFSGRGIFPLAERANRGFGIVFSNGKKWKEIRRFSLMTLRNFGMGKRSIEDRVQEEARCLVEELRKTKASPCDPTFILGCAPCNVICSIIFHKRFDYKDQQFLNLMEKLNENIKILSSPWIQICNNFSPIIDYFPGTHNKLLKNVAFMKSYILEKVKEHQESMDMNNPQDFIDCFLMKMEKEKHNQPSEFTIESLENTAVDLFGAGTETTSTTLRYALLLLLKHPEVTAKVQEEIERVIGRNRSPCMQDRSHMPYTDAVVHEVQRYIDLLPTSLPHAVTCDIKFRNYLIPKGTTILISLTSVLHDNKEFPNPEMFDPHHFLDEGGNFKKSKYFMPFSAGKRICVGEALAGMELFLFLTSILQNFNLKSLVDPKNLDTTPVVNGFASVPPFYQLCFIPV
Chain of Cytochrome P450 1A2 (Homo sapiens) (P05177 whole entry, looked up): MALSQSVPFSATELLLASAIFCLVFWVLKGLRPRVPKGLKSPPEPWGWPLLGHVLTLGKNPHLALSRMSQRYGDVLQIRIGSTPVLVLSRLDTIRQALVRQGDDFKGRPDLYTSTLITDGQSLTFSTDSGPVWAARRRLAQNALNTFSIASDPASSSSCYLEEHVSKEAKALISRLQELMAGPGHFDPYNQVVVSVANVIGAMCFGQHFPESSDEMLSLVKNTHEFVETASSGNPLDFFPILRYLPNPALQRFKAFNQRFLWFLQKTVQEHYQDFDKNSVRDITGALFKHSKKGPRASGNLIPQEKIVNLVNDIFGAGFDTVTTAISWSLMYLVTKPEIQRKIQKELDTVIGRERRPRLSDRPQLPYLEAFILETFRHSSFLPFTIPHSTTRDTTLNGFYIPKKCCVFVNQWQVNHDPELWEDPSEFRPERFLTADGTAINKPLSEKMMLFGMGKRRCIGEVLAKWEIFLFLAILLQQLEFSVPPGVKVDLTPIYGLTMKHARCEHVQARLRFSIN

## NNC(=O)c1ccncc1
[1]
  Potency: inactive
[2]
  Potency: 12600 nM (active)
[3]
  Potency: inactive
[4]
  outcome: inactive
[5]
  max response: 1.88%
[6]
  outcome: inactive
[7]
  outcome: inactive
[8]
  outcome: inactive
[9]
  outcome: inactive

## COc1ccc2cc3[n+](cc2c1OC)CCc1cc2c(cc1-3)OCO2
[1]
  Potency: 2240 nM (active)
[10]
  outcome: inactive
[2]
  Potency: inactive
[3]
  Potency: 2000 nM (active)
[5]
  max response: -1.19%
[6]
  outcome: inactive
[7]
  outcome: inactive
[8]
  outcome: inactive
[9]
  outcome: inactive

## O=C(O)c1cccnc1
[2]
  Potency: inactive
[3]
  Potency: inactive
[6]
  outcome: inactive
[7]
  outcome: inactive
[8]
  outcome: inactive
[9]
  outcome: inactive
